According to PubChem BioAssay (EPA / NIEHS):
Records with an inconclusive call do not appear. The source made the active and inactive calls. The calls were made as follows, unless noted: active = hit-call score of the fitted dose curve at least 0.9, where 1 is the maximum; inconclusive = response in the unintended direction; inactive = score below 0.9.

How the values were obtained:
[1] = ATG_TAL_CIS: Attagene CIS-FACTORIAL HepG2 Assay for human TAL Basal Promoter (AID 2282966; active = hit-call score of the fitted dose curve at least 0.9, where 1 is the maximum; inactive = score below 0.9;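 also: background control endpoint measuring basal TAL promoter reporter mRNA not a specific factor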); details: HepG2 Attagene cis-factorial TAL promoter reporter; actives raise or lower the signal
Summary of the method: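 HepG2, transient MRTU transfection, 24 h compound exposure; RNA → oligo(dT) RT → PCR → 6-FAM primer extension → HpaI digest → CE fluorescence. Bidirectional curve fit vs DMSO. Background-control readout.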

[2] = ATG_TGFb_CIS: Attagene CIS-FACTORIAL HepG2 Assay for human Transforming Growth Factor (TGF) (AID 2282967; active = hit-call score of the fitted dose curve at least 0.9, where 1 is the maximum; inactive = score below 0.9); details: HepG2 Attagene CIS TGFb reporter, mRNA transcription; actives raise or lower the signal
Summary of the method: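 Multiplexed cis-reporter HepG2 system, 24 h treatment; mRNA induction read by fluorescence after RT-PCR and CE; DMSO negative control, bidirectional curve fitting.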

[3] = ATG_VDRE_CIS: Attagene CIS-FACTORIAL HepG2 Assay for human Vitamin D Receptor Element (VDRE) (AID 2282968; active = hit-call score of the fitted dose curve at least 0.9, where 1 is the maximum; inactive = score below 0.9); details: HepG2 VDRE cis-reporter transcription, actives raise or lower the signal
Summary of the method: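 Transient MRTU transfection of HepG2, 24 h compound exposure. Readout: reporter transcripts via RT-PCR and capillary electrophoresis, fluorescence. Bidirectional fit vs DMSO.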

[4] = biological target: Estrogen receptor (Homo sapiens) (UniProt P03372); test: ATG_ERa_TRANS: Attagene TRANS-FACTORIAL HepG2 Assay for human Estrogen Receptor alpha (ERa) (AID 2282970); details: HepG2 Attagene TRANS ERa GAL4 reporter, mRNA
Summary of the method: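 Reporter mRNA induction after 24 hours, detected by fluorescent RT-PCR and capillary electrophoresis, gives the read-out. Cells are HepG2 transiently transfected with GAL4-UAS reporter transcription units responding to chimeric NR-Gal4. Activity is taken as gain of signal over DMSO baseline.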

[5] = biological target: X-box-binding protein 1 (Homo sapiens) (UniProt P17861); test: ATG_Xbp1_CIS: Attagene CIS-FACTORIAL HepG2 Assay for human X-box Binding Protein 1 (XBP1) (AID 2282972; active = hit-call score of the fitted dose curve at least 0.9, where 1 is the maximum; inactive = score below 0.9); details: HepG2 XBP1 cis-element reporter, Attagene multiplex; actives raise or lower the signal
Summary of the method: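 Multiplexed cis-reporter readout in transfected HepG2 liver cells. Exposure lasted 24 hours. Activity in either direction was fitted against DMSO as negative control and baseline.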

[6] = ATG_M_19_TRANS: Attagene TRANS-FACTORIAL HepG2 Assay for M19 Transcription Factor (Internal Marker) (AID 2282974); details: HepG2 Attagene TRANS-FACTORIAL M19 internal marker reporter
Summary of the method: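 Gain-of-signal in reporter mRNA, relative to DMSO, was scored from capillary electrophoresis fluorescence. HepG2 cells carried transiently transfected multiple reporter transcription units and were incubated with test chemicals for 24 h.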

[7] = ATG_GAL4_TRANS: Attagene TRANS-FACTORIAL HepG2 Assay for GAL4 (Internal Marker) (AID 2282976); details: HepG2 Attagene TRANS GAL4 internal marker reporter
Summary of the method: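 RT-PCR/capillary electrophoresis readout of reporter mRNA. HepG2, transient MRTU transfection (GAL4-UAS reporters), 24 h compound exposure. Background-control endpoint, positive direction vs DMSO baseline.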

[8] = biological target: Glucocorticoid receptor (Homo sapiens) (UniProt P04150); test: ATG_GR_TRANS: Attagene TRANS-FACTORIAL HepG2 Assay for human Glucocorticoid Receptor (GR) (AID 2282978); details: HepG2 Attagene TRANS GR reporter, mRNA transcription;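 also: activators score as hits since higher reporter transcript over DMSO is fitted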
Summary of the method: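 HepG2 transient transfection, multiple reporter units, GAL4-UAS under NR-GAL4 chimera control. 24 h treatment. Reporter mRNA by RT-PCR/CE fluorescence, DMSO as negative control.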

[9] = biological target: Nuclear receptor subfamily 4 group A member 2 (Homo sapiens) (UniProt P43354); test: ATG_NURR1_TRANS: Attagene TRANS-FACTORIAL HepG2 Assay for human Nuclear Receptor Related Protein 1 (NURR1) (AID 2282985); details: HepG2 Attagene TRANS reporter, mRNA readout
Summary of the method: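 Read-out: reporter mRNA induction by RT-PCR plus capillary electrophoresis with fluorescence detection, after 24 h dosing of transfected HepG2 cells. Exogenous NR-Gal4 chimera activity drives GAL4-UAS reporter; activity fitted upward versus DMSO.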

[10] = biological target: Transcriptional activator Myb (Homo sapiens) (UniProt P10242); test: ATG_Myb_CIS: Attagene CIS-FACTORIAL HepG2 Assay for human Myeloblastosis (Myb) Proto-Oncogene Transcription Factor (AID 2282986; active = hit-call score of the fitted dose curve at least 0.9, where 1 is the maximum; inactive = score below 0.9); details: HepG2 Attagene CIS-FACTORIAL Myb reporter transcription; actives raise or lower the signal
Summary of the method: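 Multiplexed cis-reporter system in HepG2: transient transfection, 24 h treatment, mRNA readout by RT-PCR and capillary electrophoresis. Both increases and decreases are scored versus DMSO negative control.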

[11] = biological target: Nuclear respiratory factor 1 (Homo sapiens) (UniProt Q16656); test: ATG_NRF1_CIS: Attagene CIS-FACTORIAL HepG2 Assay for human Nuclear Respiratory Factor 1 (NRF1) Orphan Gene (AID 2282987; active = hit-call score of the fitted dose curve at least 0.9, where 1 is the maximum; inactive = score below 0.9); details: HepG2 NRF1 cis-element reporter, Attagene multiplex; actives raise or lower the signal
Summary of the method: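 Endogenous factor activity was captured via cis-element-driven reporter transcripts in HepG2 cells. Following 24 h chemical treatment, transcripts were quantified by RT-PCR and capillary electrophoresis.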

[12] = biological target: Steroid hormone receptor ERR1 (Homo sapiens) (UniProt P11474); test: ATG_ERRa_TRANS: Attagene TRANS-FACTORIAL HepG2 Assay for human Estrogen-Related Receptor alpha (ERRa) (AID 2282971); details: HepG2 Attagene TRANS reporter, ERRa transactivation
Summary of the method: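 Transfected HepG2, 24 h dosing, ERRa-Gal4 chimera driving GAL4-UAS reporter. Readout: reporter mRNA via RT-PCR plus capillary electrophoresis (fluorescence). Positive direction vs DMSO control.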

[13] = biological target: Hepatocyte nuclear factor 4-alpha (Homo sapiens) (UniProt P41235); test: ATG_HNF4a_TRANS: Attagene TRANS-FACTORIAL HepG2 Assay for human Hepatocyte Nuclear Factor 4 alpha (HNF4a) (AID 2282982); details: HepG2 HNF4a transactivation reporter, mRNA readout
Summary of the method: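 Transient MRTU transfection of HepG2, 24 h dosing. Readout: reporter mRNA via RT-PCR + capillary electrophoresis, fluorescence; activity fit upward relative to DMSO control.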

[14] = ATG_M_06_TRANS: Attagene TRANS-FACTORIAL HepG2 Assay for M06 Transcription Factor (Internal Marker) (AID 2282983); details: HepG2 Attagene TRANS M06 internal marker reporter
Summary of the method: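 Read-out: fluorescent reporter cDNA fragments resolved by capillary electrophoresis after RT-PCR and HpaI cut. Source cells were HepG2 carrying transfected multi-reporter GAL4 constructs, dosed 24 h. Increase over DMSO control analysed.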

[15] = ATG_M_32_TRANS: Attagene TRANS-FACTORIAL HepG2 Assay for M32 Transcription Factor (Internal Marker) (AID 2282984); details: HepG2 Attagene TRANS M32 internal marker reporter;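 also: transcript level of a background control reporter unit measured by RT-PCR and capillary electrophoresis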
Summary of the method: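 Read-out: fluorescent reporter cDNA fragments resolved by capillary electrophoresis after RT-PCR of total RNA. Transfected HepG2 cells were exposed to chemical for 24 h. Activity scored in the positive direction relative to DMSO.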

[16] = biological target: Estrogen-related receptor gamma (Homo sapiens) (UniProt P62508); test: ATG_ERRg_TRANS: Attagene TRANS-FACTORIAL HepG2 Assay for human Estrogen-Related Receptor gamma (ERRg) (AID 2282977); details: HepG2 Attagene TRANS reporter, ERRg transactivation;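 also: hits increase reporter signal over DMSO so potencies reflect activators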
Summary of the method: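 Readout: fluorescent reporter-mRNA fragments resolved by capillary electrophoresis after RT-PCR and HpaI cut. Cells: transiently transfected HepG2 carrying GAL4-UAS reporters driven by exogenous NR-Gal4 chimeras, dosed 24 h. Activity fitted upward relative to DMSO baseline.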

[17] = biological target: Bile acid receptor (Homo sapiens) (UniProt Q96RI1); test: ATG_FXR_TRANS: Attagene TRANS-FACTORIAL HepG2 Assay for Farnesoid X Receptor (FXR) (AID 2282979); details: HepG2 Attagene TRANS FXR-GAL4 reporter transcription;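 also: hits raise reporter mRNA above DMSO so AC50 marks FXR activation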
Summary of the method: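 Read-out: fluorescent reporter transcripts quantified by capillary electrophoresis after RT-PCR of total RNA. Source cells were HepG2 transiently carrying chimeric NR-GAL4 plus GAL4-UAS reporter units, dosed 24 h. Activity fitted upward relative to DMSO baseline.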

[18] = biological target: Oxysterols receptor LXR-alpha (Homo sapiens) (UniProt Q13133); test: ATG_LXRa_TRANS: Attagene TRANS-FACTORIAL HepG2 Assay for human Liver X Receptor alpha (LXRa) (AID 2282980); details: HepG2 Attagene TRANS reporter, LXRa transactivation
Summary of the method: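 Read-out: reporter transcript levels by RT-PCR plus capillary electrophoresis, fluorescence intensity. Transiently transfected HepG2, exogenous NR-GAL4 chimera, GAL4-UAS reporters; 24 h compound exposure. Activity = increase over DMSO negative control.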

[19] = biological target: Oxysterols receptor LXR-beta (Homo sapiens) (UniProt P55055); test: ATG_LXRb_TRANS: Attagene TRANS-FACTORIAL HepG2 Assay for human Liver X Receptor beta (LXRb) (AID 2282981); details: HepG2 Attagene TRANS GAL4-LXRb reporter, mRNA
Summary of the method: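 Readout: fluorescent reporter mRNA fragments resolved by capillary electrophoresis after RT-PCR. System: transiently transfected human HepG2, exogenous LXRb-Gal4 chimera driving GAL4-UAS reporter, 24 h dosing. Activity fitted upward against DMSO baseline.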

Measured: AC50

Oxysterols receptor LXR-alpha (Homo sapiens), sequence (Q13133 whole entry, looked up, the tested form may be a part): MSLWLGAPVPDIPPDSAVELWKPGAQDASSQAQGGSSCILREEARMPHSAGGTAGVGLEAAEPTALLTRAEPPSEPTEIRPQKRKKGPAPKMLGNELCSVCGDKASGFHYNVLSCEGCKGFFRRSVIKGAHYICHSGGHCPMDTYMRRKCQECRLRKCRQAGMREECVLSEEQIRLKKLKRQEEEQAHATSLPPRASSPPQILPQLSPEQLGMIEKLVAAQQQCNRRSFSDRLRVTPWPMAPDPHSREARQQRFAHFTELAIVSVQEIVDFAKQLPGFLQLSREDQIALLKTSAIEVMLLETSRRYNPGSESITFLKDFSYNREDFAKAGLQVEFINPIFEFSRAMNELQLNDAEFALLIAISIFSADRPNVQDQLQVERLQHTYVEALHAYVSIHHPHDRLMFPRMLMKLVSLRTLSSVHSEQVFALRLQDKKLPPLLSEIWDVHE
Glucocorticoid receptor (Homo sapiens), sequence (P04150 whole entry, looked up, the tested form may be a part): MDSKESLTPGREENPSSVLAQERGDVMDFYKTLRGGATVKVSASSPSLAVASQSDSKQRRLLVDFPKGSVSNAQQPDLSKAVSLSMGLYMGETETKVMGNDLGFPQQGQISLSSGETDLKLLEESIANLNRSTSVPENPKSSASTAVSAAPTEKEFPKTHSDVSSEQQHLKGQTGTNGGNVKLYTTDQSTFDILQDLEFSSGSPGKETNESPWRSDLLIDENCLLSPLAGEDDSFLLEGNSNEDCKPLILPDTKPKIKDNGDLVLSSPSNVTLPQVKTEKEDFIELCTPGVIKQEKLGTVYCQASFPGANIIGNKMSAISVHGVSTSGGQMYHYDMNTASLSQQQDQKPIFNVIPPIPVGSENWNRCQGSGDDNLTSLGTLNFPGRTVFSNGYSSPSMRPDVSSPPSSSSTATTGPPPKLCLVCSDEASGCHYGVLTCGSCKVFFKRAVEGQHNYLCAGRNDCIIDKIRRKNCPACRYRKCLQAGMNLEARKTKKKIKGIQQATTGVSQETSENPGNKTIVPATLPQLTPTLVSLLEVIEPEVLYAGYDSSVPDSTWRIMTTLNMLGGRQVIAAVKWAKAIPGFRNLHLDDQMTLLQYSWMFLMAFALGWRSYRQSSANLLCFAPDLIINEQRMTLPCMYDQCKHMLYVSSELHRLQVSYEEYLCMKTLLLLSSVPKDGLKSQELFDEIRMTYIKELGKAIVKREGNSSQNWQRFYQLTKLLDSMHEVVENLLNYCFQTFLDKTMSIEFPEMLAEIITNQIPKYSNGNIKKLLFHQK
Nuclear respiratory factor 1 (Homo sapiens), sequence (Q16656 whole entry, looked up): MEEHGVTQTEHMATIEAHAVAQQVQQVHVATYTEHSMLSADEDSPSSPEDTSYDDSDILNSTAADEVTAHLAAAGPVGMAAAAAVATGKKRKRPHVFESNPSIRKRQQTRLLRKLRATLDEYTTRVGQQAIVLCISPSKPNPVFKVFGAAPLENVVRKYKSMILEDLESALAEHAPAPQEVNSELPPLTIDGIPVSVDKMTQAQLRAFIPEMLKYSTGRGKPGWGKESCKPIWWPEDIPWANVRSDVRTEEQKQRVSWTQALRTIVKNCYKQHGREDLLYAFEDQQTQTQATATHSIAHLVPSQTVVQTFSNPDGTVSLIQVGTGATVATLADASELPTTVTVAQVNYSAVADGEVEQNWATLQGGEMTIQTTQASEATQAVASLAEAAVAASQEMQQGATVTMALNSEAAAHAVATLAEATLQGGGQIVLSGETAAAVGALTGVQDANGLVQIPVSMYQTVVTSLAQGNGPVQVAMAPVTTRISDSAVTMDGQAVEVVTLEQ
Estrogen-related receptor gamma (Homo sapiens), sequence (P62508 whole entry, looked up, the tested form may be a part): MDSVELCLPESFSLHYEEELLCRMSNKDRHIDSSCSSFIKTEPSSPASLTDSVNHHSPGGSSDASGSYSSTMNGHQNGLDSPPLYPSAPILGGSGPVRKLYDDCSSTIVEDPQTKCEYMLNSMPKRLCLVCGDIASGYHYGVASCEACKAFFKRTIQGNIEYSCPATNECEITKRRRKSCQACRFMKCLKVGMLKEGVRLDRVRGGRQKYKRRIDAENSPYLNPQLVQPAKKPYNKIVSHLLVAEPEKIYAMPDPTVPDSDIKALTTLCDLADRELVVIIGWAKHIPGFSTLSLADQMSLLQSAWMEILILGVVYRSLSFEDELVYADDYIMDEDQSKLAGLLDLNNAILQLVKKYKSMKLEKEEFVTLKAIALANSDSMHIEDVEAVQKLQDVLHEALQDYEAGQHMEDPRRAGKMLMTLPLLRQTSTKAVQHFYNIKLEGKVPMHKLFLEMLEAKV
Estrogen receptor (Homo sapiens), sequence (P03372 whole entry, looked up, the tested form may be a part): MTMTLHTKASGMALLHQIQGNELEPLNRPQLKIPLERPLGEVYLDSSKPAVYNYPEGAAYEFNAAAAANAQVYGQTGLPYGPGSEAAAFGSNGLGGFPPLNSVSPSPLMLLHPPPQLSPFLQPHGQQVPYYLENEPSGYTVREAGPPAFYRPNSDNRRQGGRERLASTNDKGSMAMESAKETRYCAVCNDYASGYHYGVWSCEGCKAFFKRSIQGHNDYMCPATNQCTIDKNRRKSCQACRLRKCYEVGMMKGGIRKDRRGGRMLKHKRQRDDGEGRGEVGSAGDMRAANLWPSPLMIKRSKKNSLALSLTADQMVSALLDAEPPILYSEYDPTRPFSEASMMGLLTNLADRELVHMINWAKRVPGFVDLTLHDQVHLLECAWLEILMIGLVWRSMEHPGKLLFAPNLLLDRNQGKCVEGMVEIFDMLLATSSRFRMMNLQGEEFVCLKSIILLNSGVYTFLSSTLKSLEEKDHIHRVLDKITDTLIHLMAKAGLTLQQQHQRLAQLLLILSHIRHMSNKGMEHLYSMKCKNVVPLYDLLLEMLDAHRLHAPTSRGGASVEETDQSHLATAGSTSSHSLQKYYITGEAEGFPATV
X-box-binding protein 1 (Homo sapiens), sequence (P17861 whole entry, looked up): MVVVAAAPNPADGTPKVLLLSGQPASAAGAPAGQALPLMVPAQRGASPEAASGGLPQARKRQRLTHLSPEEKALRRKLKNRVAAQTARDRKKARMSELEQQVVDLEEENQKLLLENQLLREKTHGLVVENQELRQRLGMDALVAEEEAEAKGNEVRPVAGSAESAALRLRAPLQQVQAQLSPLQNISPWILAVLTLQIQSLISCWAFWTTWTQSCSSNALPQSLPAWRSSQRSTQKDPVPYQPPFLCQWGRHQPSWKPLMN
Bile acid receptor (Homo sapiens), sequence (Q96RI1 whole entry, looked up, the tested form may be a part): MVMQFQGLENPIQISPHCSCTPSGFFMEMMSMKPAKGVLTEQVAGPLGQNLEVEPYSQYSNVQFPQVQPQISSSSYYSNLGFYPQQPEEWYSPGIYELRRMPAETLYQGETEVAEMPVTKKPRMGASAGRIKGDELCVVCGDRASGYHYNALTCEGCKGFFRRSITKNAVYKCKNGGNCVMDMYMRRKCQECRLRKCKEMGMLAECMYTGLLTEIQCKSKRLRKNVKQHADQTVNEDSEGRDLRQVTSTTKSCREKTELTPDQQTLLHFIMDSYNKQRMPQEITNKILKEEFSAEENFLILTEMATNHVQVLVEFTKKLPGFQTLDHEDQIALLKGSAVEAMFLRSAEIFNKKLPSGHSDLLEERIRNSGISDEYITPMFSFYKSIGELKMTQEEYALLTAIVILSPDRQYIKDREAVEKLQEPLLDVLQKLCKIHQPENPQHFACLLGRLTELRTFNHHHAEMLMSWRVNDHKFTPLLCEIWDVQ
Transcriptional activator Myb (Homo sapiens), sequence (P10242 whole entry, looked up): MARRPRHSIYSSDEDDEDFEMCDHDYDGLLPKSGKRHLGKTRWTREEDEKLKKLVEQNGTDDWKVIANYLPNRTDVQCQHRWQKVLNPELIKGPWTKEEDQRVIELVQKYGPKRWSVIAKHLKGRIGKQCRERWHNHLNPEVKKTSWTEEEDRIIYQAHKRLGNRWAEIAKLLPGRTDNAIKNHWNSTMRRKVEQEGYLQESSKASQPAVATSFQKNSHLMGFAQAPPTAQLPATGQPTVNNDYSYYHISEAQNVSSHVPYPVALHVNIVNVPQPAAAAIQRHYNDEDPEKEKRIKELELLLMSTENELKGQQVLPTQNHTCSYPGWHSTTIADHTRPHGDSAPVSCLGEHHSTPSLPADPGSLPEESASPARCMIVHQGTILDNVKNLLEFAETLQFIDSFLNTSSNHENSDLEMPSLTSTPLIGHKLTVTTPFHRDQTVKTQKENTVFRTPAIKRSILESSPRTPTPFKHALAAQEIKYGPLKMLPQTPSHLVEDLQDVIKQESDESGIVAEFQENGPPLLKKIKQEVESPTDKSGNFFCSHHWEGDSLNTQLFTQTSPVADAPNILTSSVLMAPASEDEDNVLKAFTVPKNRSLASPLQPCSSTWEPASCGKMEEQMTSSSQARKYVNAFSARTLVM
Nuclear receptor subfamily 4 group A member 2 (Homo sapiens), sequence (P43354 whole entry, looked up, the tested form may be a part): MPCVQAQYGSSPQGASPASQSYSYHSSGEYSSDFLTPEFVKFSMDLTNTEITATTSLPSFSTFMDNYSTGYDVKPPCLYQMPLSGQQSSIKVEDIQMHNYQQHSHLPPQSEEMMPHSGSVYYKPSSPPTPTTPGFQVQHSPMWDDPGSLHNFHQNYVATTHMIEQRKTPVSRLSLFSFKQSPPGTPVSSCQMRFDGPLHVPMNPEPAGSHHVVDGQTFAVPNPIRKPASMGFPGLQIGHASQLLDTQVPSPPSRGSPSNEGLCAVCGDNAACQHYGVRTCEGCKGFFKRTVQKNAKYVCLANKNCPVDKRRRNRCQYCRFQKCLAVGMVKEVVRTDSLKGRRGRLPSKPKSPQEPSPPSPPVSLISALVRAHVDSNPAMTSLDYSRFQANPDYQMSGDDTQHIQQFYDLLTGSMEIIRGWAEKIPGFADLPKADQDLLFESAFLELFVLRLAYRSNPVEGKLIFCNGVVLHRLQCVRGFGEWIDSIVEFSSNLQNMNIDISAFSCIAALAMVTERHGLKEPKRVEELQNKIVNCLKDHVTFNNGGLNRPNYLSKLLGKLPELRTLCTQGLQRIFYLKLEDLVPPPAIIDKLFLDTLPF

CCCCCc1ccc(Cl)cc1
not listed: [12] | [13] | [14] | [15] | [16] | [17] | [18] | [19]
inactive: all other assays above

CO[Si](OC)(OC)c1ccccc1
not listed: [7] | [8] | [9] | [16] | [17] | [18] | [19]
inactive: all other assays above

CC1=Nc2ccc3ccccc3c2C1(C)C
active: [3] 2.97 µM | [4] 17.1 µM
not listed: [8] | [14] | [19]
inactive: all other assays above

CCc1c(C(=O)O)c(=O)cnn1-c1ccc(Cl)cc1
not listed: [8] | [12] | [13] | [14] | [18] | [19]
inactive: all other assays above

CCCCCCCCCCOC(C)=O
inactive: [1] | [2] | [3] | [5] | [6] | [7] | [14] | [9] | [10] | [11]
active: [4] 47.2 µM

C1=CCCC1
not listed: [8] | [9] | [12] | [13] | [16] | [18] | [19]
inactive: all other assays above

S=C(NC1CCCCC1)NC1CCCCC1
not listed: [7] | [8] | [12] | [13] | [14] | [17] | [19]
inactive: all other assays above

CCCCCCCCCCc1ccccc1
not listed: [6] | [13] | [18]
inactive: all other assays above

CN(C)CCCN(C)C
not listed: [9] | [12] | [13] | [15] | [16] | [17]
inactive: all other assays above
